This is an account of results in PubChem BioAssay.

Structures are written as SMILES.

The subject of the assay is XIP peptide (Xip251-270). In words: compounds binding XIP fragment 251-270 – biochemical, small-molecule microarray, fluorescence 635/667 nm, 0.5 µg/mL protein, primary screen (AID 1183). As to conditions: fluorescence 635 nm, higher = more signal.
For the molecule `CC(C)(C)N1CC=CC23O[C@@H]4/C=C\CCCOC(=O)C4[C@H]2C(=O)N(CCCCCO)[C@@H]3C1=O` (stereo partly specified), the composite z-score was -1.03. Take `COCCCNC(=O)[C@@]1(CCS(=O)(=O)c2ccccc2)COC(c2ccc(OCCCO)cc2)=N1`: the composite z-score is -0.227. The same measure for `O=C1NC(=O)C2C1C=CC(C(O)c1ccc(B(O)O)cc1)N2Nc1ccc(Cl)cc1Cl` (stereo unspecified): -0.0187. The same measure for `CCOc1cc(C(O)C2C=CC3C(=O)N(c4ccccc4)C(=O)C3N2Nc2ccccc2F)ccc1O` (stereo unspecified): -0.213.

In the case of `O=C1OCCC=C[C@H]2OC34C=CCN(c5ccc6ccccc6c5)C(=O)[C@H]3N(CCO)C(=O)[C@@H]4C12` (stereo partly specified), the composite z-score is 0.569. For `CN(C)CCCNC(=O)[C@@]1(Cc2ccccc2I)c2ccccc2C(=O)N(C2CCCCC2)[C@H]1c1ccc(CO)cc1` the value was 0.611; for `COc1ccc(C#Cc2ccc3c(c2)[C@]2(C(=O)N3)[C@H](C(=O)O)[C@H]3C(=O)O[C@H](c4ccccc4)[C@H](c4ccccc4)N3[C@@H]2c2ccccc2OCCO)cc1`, 0.833; for `COCCOC(=O)N1C(=O)[C@@]2(c3cc(C#CC4(O)CCCCCC4)ccc31)[C@H](c1ccc(O)cc1)N1[C@H](c3ccccc3)[C@H](c3ccccc3)OC(=O)[C@H]1[C@@H]2C(=O)N1CCCCCCC1`, 0.747. With `[N-]=[N+]=Nc1ccccc1[C@@H]1OC(c2ccc(OCCCO)cc2)=N[C@]1(Cc1ccccc1)C(=O)NCCN1CCOCC1`, the composite z-score stood at 0.441. For `CCCCC(O)C1C=CC2C(=O)N(c3ccccc3)C(=O)C2N1Nc1ccccc1` (stereo unspecified), the composite z-score amounted to 0.137. In the case of `CC=CC(O)C1C=CC2C(=O)NC(=O)C2N1Nc1ccc(Cl)cc1Cl` (stereo unspecified), the composite z-score was -0.186. `COC(=O)[C@H](Cc1ccccc1)N1CC2=CCCC=C[C@@H]2[C@H]1[C@H](O)Cc1ccccc1`: the composite z-score is -0.221. The same measure for `Cc1ccc(S[C@]2(C(=O)NC(C)C)CC(=O)N(C3CCCCC3)[C@@H]2c2ccc(CO)cc2I)cc1`: 0.864; for `CCCNC(=O)[C@@]1(c2ccc([N+](=O)[O-])cc2)CC(=O)N(C(C)C)[C@@H]1c1ccc(CO)cc1`: 0.228. The same measure for `COC(=O)[C@@]1(Cc2ccc(OC)cc2)[C@H]2c3cc(C(=O)N(C)C)[nH]c3C[C@H]2CN1C(=O)c1ccccc1`: -0.197. In the case of `O=C1N(CCS(=O)(=O)c2ccccc2)c2ccccc2C[C@]12N=C(c1ccc(OCCCO)cc1)O[C@@H]2c1ccccc1`, the composite z-score worked out at 0.811.

Consider `CC1=C([C@H](O)CCc2ccccc2)[C@H](CO)n2c(=O)n(-c3ccccc3)c(=O)n2C1`, for which the composite z-score was determined as 0.754. `O=C1O[C@H](Cc2ccccc2)[C@@H]2[C@H]3C=CCCC=C3CN2[C@H]1Cc1ccc(O)cc1`: the composite z-score was -0.61. Take `CN(C)c1ccc(C(O)C2C=CC3C(=O)N(Cc4ccccc4)C(=O)C3N2n2cnnc2)cc1` (stereo unspecified): the composite z-score was -0.23. The same measure for `COC(=O)[C@@]1(Cc2ccc(F)cc2)[C@H]2c3cc(C(=O)N(C)C)n(CCc4ccc(O)c(O)c4)c3C[C@H]2CN1C(=O)c1ccccc1`: 0.162; for `CCCC[C@H]1C[C@@H]1[C@@H]1N(C(C)=O)[C@H](c2cccc(OC)c2)CC12CC2`: -1.04; for `CC(=O)OCC1C2CC[C@H]3C(OCc4ccc(F)cc4C(F)(F)F)OC[C@]4(C)[C@H]3C2=C(CN4C(=O)OC(C)(C)C)[C@H](C)C1COC(C)=O` (stereo partly specified): 0.653.

With `COc1ccccc1CN1C(=O)c2ccccc2[C@](Cc2ccccc2I)(C(=O)NCC(C)C)[C@@H]1c1ccc(CO)cc1`, the composite z-score stood at 0.932.

For `C[N+](C)(C)CCCC[C@@H]1NC(=O)[C@@H]2C[C@H](C(=O)NCc3ccc(F)cc3)[C@H](c3ccc(O)cc3)N2C1=O`, the composite z-score was determined as 0.0664.

As for `CN1C(=O)C2C(C1=O)C1C=C(CCCO)C2C(C2CC2)N1Cc1cccc(OC(F)(F)F)c1` (stereo unspecified), the composite z-score was 0.9. For `COC(=O)[C@@]1(Cc2ccccc2)[C@H]2c3cc(C(=O)N(C)C)n(Cc4ccc(S(C)(=O)=O)cc4)c3C[C@H]2CN1C(=O)c1ccccc1`, the composite z-score is 0.721.

On to `O=C1c2ccccc2[C@@]2(Cc3ccccc3N(Cc3ccccc3)C2=O)[C@H](c2ccc(CO)cc2)N1Cc1ccccc1Cl`, for which the composite z-score worked out at 0.311.

For `O=C1C[C@@](C(=O)NCc2ccccc2)(c2ccc([N+](=O)[O-])cc2)[C@@H](c2ccc(CO)cc2)N1C1CCCCC1`, the composite z-score stood at 0.607. For `CC(C)c1nc2cc(Br)ccc2c(=O)o1` the value was 0.355; for `CCOC(=O)C1=CCC(c2cc3ccccc3[nH]2)N(CCN2CC(C(=O)OCC)=CCC2c2cc3ccccc3[nH]2)C1` (stereo unspecified), 0.737; for `O=C(NC1CC1)[C@@H]1c2ccccc2C(=O)N(CC23CC4CC(CC(C4)C2)C3)[C@H]1c1ccc(CO)cc1`, 0.686.
